# Assay outcomes: PubChem, several laboratories
# tim10-1 inh – tim10-1 yeast growth inhibition; S. cerevisiae tim10-1 ts strain growth, BacTiter-Glo, 24 h; inhibition, % at 20 µM; 330,000 compounds, 2.2% hits;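 active = inhibition of at least 40%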;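 also: mutant grown at 25 °C; 0% = DMSO wells with yeast and 100% = wells holding no yeast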
# NALP3 yeast inh – inhibitors of NALP3 inflammasome in yeast; Yeast reconstituted NLRP3/ASC/caspase-1, beta-gal luminescence, 24 h; inhibition, % at 10 µM; 330,000 compounds, 0.39% hits; AID 2825;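 active = inhibition of 50% or more; inactive = inhibition below 50%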;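 also: plate controls were induced DMSO wells for no effect and uninduced yeast grown without galactose for full effect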
# SKKanGAS inh – blocks kanamycin growth of S. pyogenes SKKanGAS strain. 300,000 compounds, 1.3% hits. inhibition, % at 7.5 µM. BacTiter-Glo, 6 h;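 active = mean replicate score, as percent of positive control median, at least 50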;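 also: strain carries kanamycin resistance gene driven by streptokinase promoter and grows in 40 µg/ml kanamycin; loss of luminescence reflects streptokinase promoter inhibition or plain growth inhibition; 0% = median of DMSO wells and 100% = positive control at its reference dose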
# PfHsp90 yeast 2 – growth inhibition of yeast expressing Plasmodium Hsp90 | S. cerevisiae expressing PfHsp90, BacTiter-Glo ATP, 48 h; yeast lacking PDR1 and PDR3 efflux regulators | 310,000 compounds, 0.32% hits | inhibition, % at 9.4 µM;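 active = every replicate shows inhibition above about 80%, whatever the replicate mean, limit read from the data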;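 also: 0% = DMSO neutral controls and 100% = 20 µM radicicol positive controls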
# TIM10 inh – growth inhibitors of TIM10 yeast strain; 330,000 compounds, 1.4% hits; S. cerevisiae TIM10 strain growth, BacTiter-Glo luminescence, 24 h; inhibition, % at 10 µM; AID 463195;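 active = inhibition of 40% or more at the single tested concentration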;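 also: wild-type TIM10 isogenic control strain grown at permissive 25 °C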
# tim23-1 inh – tim23-1 yeast growth inhibition. S. cerevisiae tim23-1 growth, BacTiter-Glo luminescence, 24 h. AID 463212. inhibition, % at 20 µM. 330,000 compounds, 1.3% hits;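 active = growth inhibition of the mutant yeast at or above 50%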;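 also: temperature-sensitive mutant grown at 25 °C; plate controls were DMSO-treated mutant yeast for no effect and medium wells lacking yeast for full effect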
# TIM10 conf – confirmation of TIM10 yeast growth inhibitors; shares compounds with TIM10 inh; S. cerevisiae tim10 strain growth, BacTiter-Glo luminescence, 24 h; inhibition, % at 10 µM; 4,600 compounds, 63% hits; AID 463215;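 active = inhibition of yeast growth at or above a set limit in either of two replicates at 10 µM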;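 also: this counterscreen used the strain with wild-type TIM10; 0% = yeast with DMSO and 100% = medium wells lacking yeast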
# * = called active by the depositor; . = no result given. Hits are enriched below; roughly 4.6% of the tested compounds scored in any of these assays.
SMILES,tim10-1 inh,NALP3 yeast inh,SKKanGAS inh,PfHsp90 yeast 2,TIM10 inh,tim23-1 inh,TIM10 conf
CCN(CCn1cccn1)C(=O)CCc1nnc(-c2ccc3c(c2)OCO3)o1,8,8,-20,31,-1,14,.
Oc1[nH]c2ccccc2c1N=Nc1ccc(C(F)(F)F)cn1,26,37,-8,11,53*,25,29
CN(Cc1ccco1)C(=O)C1CCCN(c2ncnc3c2nc2n3CCCCC2)C1 (stereo unspecified),30,7,2,10,-2,2,.
CC12CCC(C(=O)NCc3ccc4c(c3)OCO4)(C(=O)C1=O)C2(C)C (stereo unspecified),35,3,-4,7,41*,27,1
COc1ccc2cc3cc(C(=O)NCCCN4CCc5ccccc5C4)sc3nc2c1,8,-3,5,-22,63*,13,54*
Cc1nc(N2CCN(c3ccc(Cl)cc3)CC2)[nH]c(=O)c1C,11,4,-15,11,-1,13,.
CCC(=O)N1CCN(c2nc(CC)nc3sc4c(c23)CCCC4)CC1,-42,-4,-3,16,-18,-15,.
Cn1c(/C(C#N)=C/c2cccc(O)c2)nc2ccccc21,39,11,-4,8,43*,42,36*
CCCCOC(=O)n1c(=S)oc2cc(Cl)ccc21,-54,17,-1,-28,74*,-155,-39
NNc1nc(-c2ccccc2)nc2sc3c(c12)CCCC3,28,43,17,-10,33,42,.
COc1cc2c(cc1NC(=O)COC(=O)Cn1cnc3ccccc31)oc1ccccc12,26,40,16,-24,41*,-8,-11
CC(=O)c1cccc(NC(=S)NCCCCc2ccccc2)c1,28,11,5,9,41*,33,-16
COC(=O)Cc1ccc(NC(=S)NCc2ccccc2OC)cc1,20,18,3,9,11,-7,.
S=C(NCCc1ccccc1)N/N=C/c1cccs1,33,18,29,.,41*,42,38*
Oc1cccc2c(NC(=S)Nc3ccc(SC(F)F)cc3)cccc12,38,41,10,-23,52*,47,42*
Cc1cc(NC(=O)C(C)SCC(=O)OCc2ccc([N+](=O)[O-])cc2)no1 (stereo unspecified),5,6,0,.,-1,12,.
CCn1cc([N+](=O)[O-])c(C(=O)N2N=C3/C(=C/c4cccs4)CCCC3C2c2cccs2)n1 (stereo unspecified),33,12,8,.,41*,27,9
O=C1NC(=S)S/C1=C\c1coc2ccccc2c1=O,13,4,3,-22,44*,28,25
N#C/C(=C\c1cn[nH]c1-c1ccc(Cl)cc1)C(=O)NC1CC1,33,4,-3,-10,18,25,.
Cc1cc(C(=O)Nc2c(F)cc(F)cc2Br)n(-c2ccccc2)n1,22,10,1,-13,8,20,.
CCOC(=O)C1CCN(C(=O)c2ccc3c(c2)NC(=O)/C(=C\c2ccc(C)cc2)S3)CC1,21,25,69*,-2,41*,47,-4
CC(C)CC(OC(=O)CC1Sc2ccccc2NC1=O)C(=O)NC1CCCC1 (stereo unspecified),19,-1,0,-20,32,28,.
Cc1ccc(C)c(NC(=O)CN(C)C(=O)/C=C/c2ccco2)c1,-11,11,.,-47,6,-2,.
CC(c1ccco1)N(C(=O)c1ccccc1NS(=O)(=O)c1cc([N+](=O)[O-])ccc1Cl)c1ccccn1 (stereo unspecified),39,15,7,-10,45*,40,34*
COc1ccccc1N1C(=O)C=C(Sc2nc(C)cc(C)n2)C1=O,10,-13,2,.,42*,-11,45*
SMILES,tim10-1 inh,NALP3 yeast inh,SKKanGAS inh,PfHsp90 yeast 2,TIM10 inh,tim23-1 inh,TIM10 conf
Cc1ccc(NC(=S)N/N=C/c2ccc([N+](=O)[O-])s2)cc1,18,16,43,100*,46*,-11,-18
CCC(C(=O)Nc1ccc2[nH]ncc2c1)c1ccccc1 (stereo unspecified),36,12,1,-1,13,26,.
Cc1c(-c2ccccc2)cnc2c(C)cccc12,-7,2,0,3,-24,11,.
O=C1CCN(Cc2ccc(Br)cc2)CCN1[C@H](CO)Cc1ccccc1,13,-1,2,-1,9,10,.
CC(C)Cn1cc(C(=O)N2CCN(c3ccccn3)CC2)c2c3ccccc3n(C)c2c1=O,33,5,7,-8,44*,25,25
Cc1[nH]c2ccccc2c1CCNC(=O)c1ccc2c(c1[N+](=O)[O-])C(=O)c1ccccc1C2=O,31,24,32,-8,45*,37,14
Nc1c2c(nc3sc4c(c13)CCCC4)-c1ccccc1CC2,22,-14,20,-2,43*,23,41*
COc1ccc(/C=N/Nc2ncnc3scc(-c4ccccc4)c23)cc1OC,32,7,-5,-2,58*,26,44*
O=C(/C=C/c1ccco1)c1ccc(O)cc1,30,25,-9,.,21,11,.
CCN(CC)c1ncnc2c1nnn2C,.,.,.,-8,.,.,.
COc1c(-c2ccccc2)oc2c(ccc3occc32)c1=O,7,45,.,-4,-12,25,.
Cc1snc(SCc2ccc(F)cc2)c1C#N,1,38,5,3,-21,9,.
COc1ccccc1-n1c(SCC(=O)NC2CCS(=O)(=O)C2)nc2cc([N+](=O)[O-])ccc21 (stereo unspecified),10,1,2,-23,7,3,.
O=C1NC(=O)C(=Cc2ccc(Cl)cc2Cl)S1,.,.,.,-126,.,.,.
CCCOc1ccc(CC(=O)NNC(=S)Nc2ccccc2)cc1Br,31,20,-7,19,46*,42,27*
CCOc1ccccc1N1CCN(C(=O)CC(C)(C)C)CC1,23,18,13,.,15,21,.
O=C(O)CCCN=Cc1c(O)c2ccccc2oc1=O,-2,8,4,19,5,7,.
O=C(COc1ccccc1)c1cn(CC(=O)N2CCCC2)c2ccccc12,20,-5,-8,.,0,-2,.
CCCNC(=O)c1ccc2c(c1)ncn2-c1cc(C)cc(C)c1,27,9,5,-2,42*,38,22
Cc1cc(C(=O)CN2C(=O)C3CC=CCC3C2=O)c(C)n1-c1ccccc1 (stereo unspecified),26,11,-11,-39,43*,39,7
